Screening data (PubChem BioAssay)
CYP2C9 inh = blocks human cytochrome P450 2C9. P11712. CYP2C9 Supersomes, luciferin-H conversion, luminescence. inhibition, % at 5 µM. 96,000 tested, 20% active. AID 777;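 active = blocking of liver enzyme CYP2C9 beyond about 50% at 5 µM, limit read from the data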
Target sequence (P11712 whole entry, looked up): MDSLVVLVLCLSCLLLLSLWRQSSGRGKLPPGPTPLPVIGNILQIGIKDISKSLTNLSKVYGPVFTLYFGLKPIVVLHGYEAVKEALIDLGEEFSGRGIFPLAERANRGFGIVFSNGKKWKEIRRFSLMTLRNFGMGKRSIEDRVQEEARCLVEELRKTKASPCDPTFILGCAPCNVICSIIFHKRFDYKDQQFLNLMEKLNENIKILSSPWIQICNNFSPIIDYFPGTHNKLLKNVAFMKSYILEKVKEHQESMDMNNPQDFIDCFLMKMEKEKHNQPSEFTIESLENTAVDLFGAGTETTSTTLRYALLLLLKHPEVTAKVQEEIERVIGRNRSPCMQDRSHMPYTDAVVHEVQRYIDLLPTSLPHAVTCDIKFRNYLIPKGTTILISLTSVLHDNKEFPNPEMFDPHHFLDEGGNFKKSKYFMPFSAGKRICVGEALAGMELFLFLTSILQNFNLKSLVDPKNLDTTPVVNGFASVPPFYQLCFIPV
CYP2C9 act = increases human cytochrome P450 2C9 activity | P11712 | 96,000 tested, 1.4% active | AID 1024 | recombinant CYP2C9, luciferin-H conversion, luminescence; stronger effect = higher value; factor 1 = untreated enzyme, 0 = blocked | activation factor at 5 µM;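 active = activation factor of 2 or more for CYP2C9 at a 5 µM dose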;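 also: 0 = sulfaphenazole-blocked wells and 1 = vehicle-only wells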
CYP2C19 inh = inhibitors of human CYP2C19; P33261; CYP2C19 Supersomes, luciferin-H EGE luminescence, 30 min; inhibition, % at 5 µM; 96,000 tested, 21% active;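 active = CYP2C19 inhibition above a set limit at 5 µM in the primary screen, cut at about 50% in these data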;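 also: plate controls were negative control wells for no effect and 2.5 mM tranylcypromine positive control for full effect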
CYP2C19 act = cytochrome P450 2C19 (human) activation; activation factor at 5 µM; AID 1025; P33261; 96,000 tested, under 10 active; recombinant CYP2C19, luciferin-H EGE luminescence; stronger effect = higher value; 0 = fully inhibited enzyme, 1 = untreated enzyme;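 active = activation factor of at least 2 at 5 µM in the primary screen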;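 also: 0 = wells with 2.5 mM tranylcypromine and 1 = vehicle-only wells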
Measles CPE = protection of cells from measles virus | Measles virus-infected cells, CPE protection, absorbance | protection (pct of control), % at 4 µM | 140,000 tested, 1.5% active; in the data active = protection mostly above about 24%, no sharp cut-off; inactive = mostly below about 26%
Numbers without * were called inactive; . = no result given. In the library only some 22% were active in any assay of this set; here they are far more common.

SMILES | CYP2C9 inh | CYP2C9 act | CYP2C19 inh | CYP2C19 act | Measles CPE
CCN(c1cccc(C)c1)S(=O)(=O)c1ccc2c(c1)CCN2C(C)=O | 38 | 0.6 | 34 | 0.7 | 5
CN(C)C(CNC(=O)NC1CCCCC1)c1cccnc1 (centres undefined) | -3 | 1 | -1 | 1 | 12
CCS(=O)(=O)NCC(c1cccnc1)N1CCN(c2ccccc2OC)CC1 (centres undefined) | -17 | 1.2 | 7 | 0.9 | 33
Cc1ccc(NC(=O)CS(=O)CC(=O)N(CC(=O)NC2CCCC2)c2cc(C)ccc2C)cc1 (centres undefined) | 71* | 0.3 | 35 | 0.7 | 6
O=C(Cn1c(=O)oc2cc(S(=O)(=O)N3CCCC3)ccc21)N1CCN(c2ccccc2)CC1 | 17 | 0.8 | -9 | 1.1 | 26
CC(C)CNS(=O)(=O)c1ccc(CCC(=O)N2CCN(Cc3ccc4c(c3)OCO4)CC2)cc1 | . | . | . | . | 4
CCc1nn(C(C)C(=O)N2CCc3ccccc3C2)c(=O)c2cc3occc3n12 (centres undefined) | 61* | 0.4 | 94* | 0.1 | 6
COc1ccccc1NC(=O)CSc1nnc(-c2ccncc2)o1 | 30 | 0.7 | 84* | 0.2 | .
COc1ccc(NC(=O)c2c(Cl)n(C)c3ccccc23)cc1 | -126 | 2.3* | 13 | 0.9 | 5
Cc1c(-c2nc(N)nc(Nc3ccccc3)n2)oc2ccccc12 | 84* | 0.2 | 23 | 0.8 | 4
O=C(CN1C(=O)c2cccc3cccc1c23)N1CCc2ccccc2C1 | -78 | 1.8 | 64* | 0.4 | 12
COc1ccc(OC)c(S(=O)(=O)N(C)CC(=O)Nc2ccc3c(c2)OCCO3)c1 | 75* | 0.2 | 27 | 0.7 | 14
COc1ccccc1OCCC(=O)OCCN1C(=O)c2ccccc2C1=O | 13 | 0.9 | 56* | 0.4 | 10
CC(=O)Nc1ccc(S(=O)(=O)N(Cc2ccco2)CC2CCCO2)cc1 (centres undefined) | 42 | 0.6 | 73* | 0.3 | 21
COc1cc(C(C)=O)ccc1COc1ccc(C(=O)OC(C)C(=O)NC(N)=O)cc1OC (centres undefined) | . | . | . | . | 8
O=C(NC1CCN(Cc2ccccc2)CC1)C1CCCN(S(=O)(=O)c2cccc3nonc23)C1 (centres undefined) | -15 | 1.1 | 53* | 0.5 | 14
COC(=O)CSc1nc(-c2ccccc2)cc(-c2ccco2)c1C#N | 89* | 0.1 | 49 | 0.5 | 4
Cc1cccn2cc(-c3ccccc3)nc12 | 0 | 1 | 9 | 0.9 | 22
COC(=O)c1cc(NS(=O)(=O)c2ccc(N3CCC(C)CC3)c([N+](=O)[O-])c2)cc(C(=O)OC)c1 | . | . | . | . | 14
CC1(C)CC2CC(C)(CN2C(=S)NC(=O)c2ccccc2Cl)C1 (centres undefined) | . | . | . | . | 9
COc1ccc(NS(=O)(=O)CC(C)C)c(OC)c1 | . | . | . | . | 15
COC(=O)c1[nH]c2ccc(Br)cc2c1NC(=O)CN1CCN(C2CCCCC2)CC1 | 18 | 0.8 | 39 | 0.6 | 5
CCNc1nc(Cl)nc(NNC(=O)C(C)Oc2ccccc2)n1 (centres undefined) | . | . | . | . | 10
Cc1cc(Cl)ccc1NC(=S)NCc1ccccc1Cl | . | . | . | . | 7
CS(=O)(=O)N(CC(=O)NCCSCc1c(F)cccc1Cl)c1ccc2c(c1)OCO2 | 57* | 0.4 | 79* | 0.2 | 4
SMILES | CYP2C9 inh | CYP2C9 act | CYP2C19 inh | CYP2C19 act | Measles CPE
O=C(CN1C(=O)CC(c2ccccc2)=Nc2ccccc21)NCc1ccccc1 | . | . | . | . | 32
CCOC(=O)C1=C(C)OC(N)=C(C#N)C1c1cc2c(cc1Br)OCO2 (centres undefined) | 42 | 0.6 | 93* | 0.1 | 6
CCN(CC)S(=O)(=O)c1cnccc1N1CCN(c2cccc(Cl)c2)CC1 | . | . | . | . | 4
C=CCn1c(Cc2csc(N)n2)nnc1SCC(=O)OCC | -8 | 1.1 | 40 | 0.6 | 16
c1ccc(-c2nnc(SCc3nnc(-c4cccs4)o3)o2)cc1 | 31 | 0.7 | 34 | 0.7 | 22
Cc1oc2ccc(NS(=O)(=O)c3ccccc3)cc2c1C(=O)Nc1ccccc1 | . | . | . | . | 36
CO/N=C(/CS(=O)Cc1ccc(Cl)cc1)c1ccc(Cl)cc1 (centres undefined) | 56* | 0.4 | 96* | 0 | 2
COC(=O)c1c(NC(=O)COC(=O)CNC(=O)C2CCCCC2)sc(C)c1C | . | . | . | . | 7
Cc1ccc(-c2nn3c(C)nnc3s2)cc1NC(=O)C(C)C | 11 | 0.9 | 14 | 0.9 | 15
Cc1ccccc1NC(=O)Cn1c(C)nc2ccc(NC(=O)C3CC3)cc2c1=O | 36 | 0.6 | 5 | 0.9 | 6
COc1cc(NC(=O)CN(c2ccc(C)cc2)S(=O)(=O)c2c(C)nn(C)c2C)cc(OC)c1 | 54* | 0.5 | 66* | 0.3 | 17
O=S(=O)(c1ccc(-n2cnnn2)cc1)N(C1CCCCC1)C1CCCCC1 | -4 | 1 | -3 | 1 | 4
